According to PubChem BioAssay (NCATS):
Results filed as inconclusive are left out. Values without a mark were called inactive. The source made the active and inactive calls. Calls follow the shape of the dose curve; as a rule, active = well fitted cell-killing curve with a large enough effect; inconclusive = small, poorly fitted or top-dose-only effect; inactive = flat fitted curve, though single readings scatter.
% is scaled to controls: 0 for no effect and ±100 for the full control effect; potency is read from the fitted curve at half-maximal effect.

Assay: qHTS of pediatric cancer cell lines to identify multiple opportunities for drug repurposing: Primary screen for Rh18 cells (AID 1347102); also: nearly all actives have a fitted effect of over 65% in size
Settings: Rh18 rhabdomyosarcoma viability, CellTiter-Glo luminescence, 48 h; series mostly up to 46 µM; activity change, negative = cytotoxic: at the top concentration
Source text: Drug repurposing or repositioning has been offered as a strategy for drug development in oncology programs. This approach has special potential for childhood cancers and other rare or orphan diseases, where the expected return on new drug development has been a disincentive to pharmaceuticals.
In this project we exploit the poly-pharmacology of drugs to discover new indications via phenotypic screening of a panel of 19 well-characterized cell lines derived from solid tumors seen in children and adolescents. The goal is to identify approved drugs with previously unrecognized anticancer properties that has the potential to reveal new mechanisms and biological processes involved in carcinogenesis or drug resistance. We employed a titration-based paradigm (quantitative high-throughput screening or qHTS), where all compounds were tested at multiple concentrations for their effect on cell viability. Concentration-response curves (CRCs) were derived directly from the primary screen, and both potency and efficacy values were used to identify compounds with robust bioactivity profiles. We screened the NIH Chemical Genomics Center (NCGC) Pharmaceutical Collection (NPC) and Mechanism Interrogation Plate (MIPE) small molecule collections of approved and investigational compounds against these cell lines; and measured metabolically active cells after 48 hours of compound treatment as a proxy for cell viability.
Assay Submitter: Nathalia J. Martinez, National Center for Advancing Translational Sciences, National Institutes of Health, Rockville, MD, USA; email: natalia.martinez@nih.gov
[1] Shen, M et al. Quantitative high-throughput phenotypic screening of pediatric cancer cell lines identifies multiple opportunities for drug repurposing. Oncotarget 2017 Dec 19;9(4):4758-4772. PMID 29435139.
The cells were obtained from University of North Carolina (UNC), Pediatric Preclinical Testing Program (PPT), and Coriell Institute (CI).
qHTS cell viability assay:
Cells were assayed in growth media at a density of 500-1,000 cells/well. Five microliters of cells were dispensed into 1,536-well, white, solid-bottom, TC-treated plates (Greiner Bio One) using a multidrop dispenser and incubated at 37 degrees C, 5% CO2, under a humidified atmosphere for 5 hours. Twenty-three nanoliters of compounds and controls (neutral control DMSO or positive control bortezomib at final concentration of 2.3 µM) were subsequently transferred by Kalypsys pintool. For primary screens, the MIPE collection was tested at 11-point dilutions (final concentrations range from 0.78 nM to 46 µM) and the NPC collection at 8-point dilutions (final concentrations range from 0.59 nM to 46 µM). Compounds tested in follow-up screens were assayed at 11-point dilutions. Cells were incubated for 48 hours, followed by addition of 3 µL of CellTiter-Glo (Promega). After a 15 min incubation at room temperature, samples were analyzed for luminescence intensity using a ViewLux High-throughput CCD imager equipped with clear filters.
For `Nc1ccc(C(=O)O)c(O)c1`, the “activity change, negative = cytotoxic” value was 17.3%. For `CCOc1ccc2nc(S(N)(=O)=O)sc2c1`, the “activity change, negative = cytotoxic” value was -6.62%. In the case of `Nc1ccc(O)c(C(=O)O)c1`, the “activity change, negative = cytotoxic” value is reported as -0.873%. With `CC(=O)c1ccc(OCC(=O)N2CCCCC2)cc1` the “activity change, negative = cytotoxic” value was -1.22%. In the case of `COC(=O)C1=C(C)NC(C)=C(C(=O)OCC(C)=O)C1c1ccccc1[N+](=O)[O-]` (stereo not given), the “activity change, negative = cytotoxic” value is reported as -6.19%. For `Clc1ccccc1-c1nc(-c2ccncc2)no1`, the “activity change, negative = cytotoxic” value was -12.6%. In the case of `Cc1ccc2c(n1)Oc1ccc(C(C)C(=O)OCC(=O)N(C)C)cc1C2` (stereo not given), the Potency is reported as “inactive”. For `N=C(N)N`, the “activity change, negative = cytotoxic” value was 27.8%. For `C[N+]1(C)[C@@H]2CC(OC(=O)[C@H](CO)c3ccccc3)C[C@H]1[C@@H]1O[C@@H]12` (stereo not given in full), the “activity change, negative = cytotoxic” value was 25.6%. With `Cc1ccc(O)c(-n2nc3ccccc3n2)c1` the “activity change, negative = cytotoxic” value was -3.42%. For `CC(=O)SCC(CC(=O)c1ccc(C)cc1)C(=O)O` (stereo not given), the “activity change, negative = cytotoxic” value was -1.18%. For `O=C(CS)Nc1ccccc1`, the “activity change, negative = cytotoxic” value was -21.9%. With `Cc1[nH]cnc1CN1CCc2c(c3ccccc3n2C)C1=O` the “activity change, negative = cytotoxic” value was 8.81%. In the case of `C/C(=N\O)c1ccc(OCC(=O)N2CCCCC2)cc1`, the “activity change, negative = cytotoxic” value is reported as 0.836%. With `CN1CCN(c2cc3c(nn2)Oc2ccccc2N3C)CC1` the “activity change, negative = cytotoxic” value was 11.3% [at 16.1 µM]. With `[O-][n+]1ccccc1SSc1cccc[n+]1[O-]` the Potency was 0.517 µM (active). For `CCCCCCCC/C=C/C(=O)O`, the “activity change, negative = cytotoxic” value was 1.58%. In the case of `CCC1C(=O)OCC1Cc1cncn1C` (stereo not given), the “activity change, negative = cytotoxic” value is reported as 14.5%. With `CN(C)c1ccc(N=NS(=O)(=O)O)cc1` the “activity change, negative = cytotoxic” value was 31.2% [at 92.7 µM]. With `CC(C(=O)O)c1ccc(C(=O)c2cccs2)cc1` (stereo not given) the “activity change, negative = cytotoxic” value was 0.622%. For `O=C(O)/C=C\C(=O)O`, the “activity change, negative = cytotoxic” value was 10.5%. In the case of `O=c1cc(-c2ccccc2)oc2ccccc12`, the “activity change, negative = cytotoxic” value is reported as -30% [at 92.7 µM]. For `Cc1c(N)c(=O)n(-c2ccccc2)n1C`, the “activity change, negative = cytotoxic” value was 0.631%. With `O=C(O)Cc1ccc2c(c1)C(=O)c1ccccc1CO2` the “activity change, negative = cytotoxic” value was 14.7%. In the case of `CC1(C)S[C@@H]2[C@H](NC(=O)[C@H](N)c3ccccc3)C(=O)N2[C@H]1C(=O)O`, the “activity change, negative = cytotoxic” value is reported as 10.8%. With `O=C(O)c1ccccc1Nc1cccc(C(F)(F)F)c1` the “activity change, negative = cytotoxic” value was 16.2%. With `CC(C)OC(=O)c1cc(C(=O)OC(C)C)cc([N+](=O)[O-])c1` the “activity change, negative = cytotoxic” value was -15.4% [at 92.7 µM]. With `c1ccc2sc(SN3CCOCC3)nc2c1` the “activity change, negative = cytotoxic” value was 13.2%. For `O=C1CN(/N=C/c2ccc([N+](=O)[O-])o2)C(=O)N1`, the “activity change, negative = cytotoxic” value was 3.22%. With `C#CC1(O)CC[C@H]2[C@@H]3CCC4=CCCC[C@@H]4[C@H]3CC[C@@]21C` (stereo not given in full) the “activity change, negative = cytotoxic” value was 20.1%. For `CC(C)(C)c1nnc(NS(=O)(=O)c2ccc(N)cc2)s1`, the “activity change, negative = cytotoxic” value was 5.22%. In the case of `S=c1[nH]c2ccccc2s1`, the “activity change, negative = cytotoxic” value is reported as 16.7% [at 92.7 µM]. With `CN(C)[C@@H]1C(=O)C(C(=O)NCN2CCCC2)=C(O)[C@@]2(O)C(=O)C3=C(O)c4c(O)cccc4[C@@](C)(O)C3C[C@@H]12` (stereo not given in full) the “activity change, negative = cytotoxic” value was -6.28%. With `CCCCCCCCCCCCCCCCCC(=O)O` the “activity change, negative = cytotoxic” value was 2.53%. With `O=C(OCc1ccccc1)c1ccccc1` the “activity change, negative = cytotoxic” value was 2.79%. For `c1ccc2sc(SSc3nc4ccccc4s3)nc2c1`, the “activity change, negative = cytotoxic” value was 3.05% [at 16.1 µM]. In the case of `COC(=O)c1nc(Cl)c(Cl)nc1N`, the Potency is reported as 23.7 µM (active). For `O=C(O)c1cc(O)c(O)c(O)c1`, the “activity change, negative = cytotoxic” value was -22.3%. In the case of `COC(=O)Nc1nc2ccc(C(=O)C3CC3)cc2[nH]1`, the “activity change, negative = cytotoxic” value is reported as -13.6%. With `O=C(O)Cc1cccc(-c2cc(CCCCCCc3ccc(O[C@H]4O[C@H](CO)[C@@H](O)[C@H](O)[C@@H]4O)c(-c4cccc(CC(=O)O)c4)c3)ccc2O[C@H]2O[C@H](CO)[C@@H](O)[C@H](O)[C@@H]2O)c1` the activity change, negative = cytotoxic was 18.6% [at 0.597 µM].
